The nature of the assay: HeLa cell cytotoxicity, dose response, cytotoxicity control, CellTiter-Glo luminescence, dry powder, set 3 (AID 1117294). The settings on record: HeLa viability, ATP luminescence (CellTiter-Glo), 72 h. For orientation: In ATP-based viability assays light output follows the ATP content of the culture.

The results in this text go back to PubChem BioAssay AID1117294 (Broad Institute, 2014).

The structures appear in SMILES notation. A number with no mark means an inactive call.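 Rule for the calls: active = Lowers HeLa cell ATP signal, with fitted half-maximal potency at most twice the top tested dose in every run; inconclusive = runs disagree, or fits flat mid-range or poor; inactive = every run inactive, including signal rising.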

Turning to `COc1ccc(C(=O)O)cc1S(=O)(=O)Nc1cccc(N2CCCCC2)c1C(F)(F)F`, the max activity was 15.2%.
As for `O=S(=O)(O)c1ccc(N2N=C(c3ccccc3)CC2c2ccccc2)cc1` (stereo not drawn), the max activity (at 0.0015 µM) is -32.4%.
Turning to `COc1ccc(C(=O)O)cc1S(=O)(=O)Nc1cc(C(F)(F)F)ccc1N1CCOCC1`, where the note is “at 0.003 µM”, the max activity is -16.9%.
For the compound `COc1ccc(C(=O)O)cc1S(=O)(=O)Nc1cc(C(F)(F)F)ccc1N1CCCCC1`, the max activity (at 0.0235 µM) was -13.4% and the max activity (at 12 µM) was -15.9%.
Consider `COc1ccc(C(=O)O)cc1S(=O)(=O)Nc1cc(C(F)(F)F)ccc1N(C)C`, for which the max activity (at 6 µM) is -19%.
Turning to `COc1ccc(C(=O)O)cc1S(=O)(=O)N1CCN(c2ccc(C(F)(F)F)cc2N)CC1`, for the setting “at 12 µM”, the max activity was -20.1%.
Take `COc1ccc(C(=O)Nc2cccc(C(F)(F)F)c2)cc1S(=O)(=O)O`: the max activity (at 26 µM) is -20.5%.
